# PLK1 PBD block: PLK1 (human) polo-box domain binding inhibition; Plk1 PBD binding of FITC phosphopeptide, fluorescence polarization; Potency, µM, for inactives: max response, negative = inhibition, hits mostly inhibitors; hit rate 2.8% among 360,000; note: potency is the fitted concentration of half-maximal effect; series mostly up to about 57 µM; % is set by controls: 0 for no effect and ±100 for the full control effect; nearly all actives have a fitted effect of over 65% in size
# JMJD2A Tudor: inhibitors of human JMJD2A Tudor domain; Potency, µM (titrated, usually from 114 µM), for the others: at the highest dose activity change, negative = inhibition, usual class: inhibitors; O75164; AlphaScreen JMJD2A-Tudor / H3K4me3 peptide binding; hit rate 4.4% among 390,000; note: potency is the fitted concentration of half-maximal effect; % is set by controls: 0 for no effect and ±100 for the full control effect; nearly all actives have a fitted effect of over 50% in size
# G9a inh: inhibitors of human histone lysine methyltransferase G9a; AID 504332; Q96KQ7; hit rate 8.8% among 350,000; G9a H3K9 monomethylation, AlphaScreen, 2 h; Potency, µM (highest dose often 102 µM), for the others: at the highest dose activity, negative = inhibition, actives largely listed as inhibitors; note: potency is the fitted concentration of half-maximal effect; % is set by controls: 0 for no effect and ±100 for the full control effect; nearly all actives have a fitted effect of over 75% in size
# Target sequence (Q96KQ7 913-1193 limits assumed): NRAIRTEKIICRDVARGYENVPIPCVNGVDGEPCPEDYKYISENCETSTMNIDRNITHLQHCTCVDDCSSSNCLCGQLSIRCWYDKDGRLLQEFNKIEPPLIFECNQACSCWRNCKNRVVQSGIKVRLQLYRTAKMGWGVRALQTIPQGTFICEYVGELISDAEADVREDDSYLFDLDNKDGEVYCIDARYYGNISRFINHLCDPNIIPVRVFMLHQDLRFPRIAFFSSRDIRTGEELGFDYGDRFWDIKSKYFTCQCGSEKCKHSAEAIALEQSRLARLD
#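 Signal arises when biotinylated H3K9 peptide, once monomethylated, bridges streptavidin donor and antibody-captured acceptor beads. Enzyme at 20 nM was preincubated 15 min with test compounds; peptide 500 nM and SAM 20 uM then reacted for 2 h.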
# HP1b binding inh: blocks HP1-beta chromodomain binding to methylated histone tails | AlphaScreen HP1-beta / biotin-H3K9me3 peptide binding | Potency, µM (titrated, usually from 114 µM), without a hit: top-dose activity change, negative = inhibition, most hits filed as inhibitors | hit rate 0.56% among 390,000 | P83916; note: potency is the fitted concentration of half-maximal effect; nearly all actives have a fitted effect of over 70% in size
# Target sequence (P83916 whole entry, looked up): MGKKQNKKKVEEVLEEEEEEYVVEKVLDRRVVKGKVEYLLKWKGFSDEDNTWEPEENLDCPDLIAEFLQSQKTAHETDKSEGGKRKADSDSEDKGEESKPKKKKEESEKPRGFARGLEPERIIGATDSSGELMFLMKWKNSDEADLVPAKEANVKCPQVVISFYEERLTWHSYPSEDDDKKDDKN
#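 AlphaScreen: HP1-beta (50 nM) preformed 30 min with biotin-H3(1-18)K9me3 peptide (50 nM) in PBS pH 7.4, 0.01% Tween-20. Compound added for 30 min at RT, then streptavidin donor/nickel chelate acceptor beads (10 ug/mL) for 30 min.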
# PI5P4Ka inh: inhibitors of human PI5P4K alpha | PI5P4Kalpha enzyme, ADP-Glo luminescence, 60 min; active compounds read low | max response, % | AID 652105 | hit rate 1.2% among 330,000; active = max response of -50% or lower; inconclusive = between -30% and -50%; inactive = -30% or higher; note: value at the top dose of about 77 µM; % is set by controls: 0 for no effect and ±100 for the full control effect
#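 Compounds were pin-transferred onto PI5P4Kalpha and substrate in HEPES pH 7.4 buffer with EGTA, CHAPS and 5% DMSO. ATP (5 microM final) started the reaction, which ran 60 minutes at room temperature before ADP-Glo detection.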
# BAZ2B inh: inhibitors of human BAZ2B bromodomain | Q9UIF8 | AlphaScreen BAZ2B-H3K14Ac peptide displacement | Potency, µM (titrated, usually from 114 µM), for inactives: at the top dose activity change, negative = inhibition, actives largely listed as inhibitors | hit rate 4.4% among 360,000 | AID 504333; note: potency is the fitted concentration of half-maximal effect; % is set by controls: 0 for no effect and ±100 for the full control effect; nearly all actives have a fitted effect of over 60% in size
#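 AlphaScreen displacement: compounds (up to 110uM) incubated 30 min at room temperature with a preformed 50 nM BAZ2B/50 nM biotinylated H3K14Ac peptide complex in PBS pH 7.4 with Tween-20. Donor and acceptor beads at 10 ug/mL final added, 20 min light-protected before reading.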
# The depositor's hits bear a star; ? = inconclusive; · = not tested or not shown; ! = a repeat was not active; [ ] = remark or other dose. In the library only some 12% were active in any assay of this set; here they are far more common. Unless noted, calls come from the whole dose curve; as a rule, active = well fitted curve in the direction sought with a large enough effect; inconclusive = small, poorly fitted or top-dose-only effect, or another doubt; inactive = no such curve, though single readings can be large; an effect the other way counts as inactive or inconclusive.
SMILES,PLK1 PBD block,JMJD2A Tudor,G9a inh,HP1b binding inh,PI5P4Ka inh,BAZ2B inh
CCN(CC)S(=O)(=O)c1ccc2c(c1)nc(CN(C)C(=O)Nc1ccc(C)c(Cl)c1)n2C,·,-18%,10%[59 µM],40%,·,-21%
O=C(O)c1ccccc1NC(=O)C(c1ccccc1)c1ccccc1,-17%,-1%,·,16%,-25,·
CCOC(=O)c1c(CN2CCN(c3ccccc3)CC2)oc2cc(Br)c(O)cc12,-5%,50µM*,50µM*,-6%,-8,?
CCn1c(C)c(C)c2cc(C(=O)NCCCN3CCCCCC3)ccc21,-13%,56µM*,?,-19%,-10,56µM*
COc1ccccc1Nc1c2c(nc3ccc(N)cc13)CCCC2,-8%,40µM*,40µM*,-25%,1,35µM*
Cc1cn(C)c(CC(=O)Nc2cccc(Cl)c2C)c1C(=O)O,·,-22%,-33%[59 µM],30%,·,-17%
CC1(C(=O)NS(=O)(=O)C2CC2)CCN(C(=O)c2ccccc2C(F)(F)F)C1 (stereo not given),-17%,·,·,·,-4,·
Cc1ccc(C)c(OCCN2CCOCC2)c1,6%,10%,?,37%,0,-16%
O=C(Cc1ccc(Cl)cc1)NCCS(=O)(=O)N1CCN(c2ccccc2)CC1,-9%,-17%,-1%[0.501 µM],1%,-19,9%
O=C(Nc1ccc(N2CCOCC2)cc1)C1=NN(c2ccccc2)C(=O)CC1,-3%,-19%,45µM*,8%,1,-34%
CCc1nc2ccc(C(=O)NCCC(C)C)cn2c1N(CC)CCOC,0%,·,·,·,0,·
COc1cc(C2NCC(c3ccc(Cl)cc3Cl)c3c2[nH]c2ccccc32)cc(OC)c1OC (stereo not given),?,45µM*,-18%[59 µM],?,4,35µM*
O=C(COC(=O)c1ccccc1OC(F)F)Nc1ccc2[nH]c(=O)[nH]c2c1,-10%,-19%,40µM*,11%,-2,-6%
COc1ccc(CCNC(=O)CS(=O)(=O)Cc2nc(-c3cccc(Cl)c3)oc2C)cc1OC,·,-15%,-43%[59 µM],34%,·,-3%
Cc1c(C(O)CN2CCN(Cc3ccc4c(c3)OCO4)CC2)c2ccccc2n1C (stereo not given),-14%,56µM*,?,-38%,·,?
CCOc1ccc(NCc2cccn2-c2nnc(N3CCC(C(=O)NCCCN4CCCCC4)CC3)s2)cc1,-10%,50µM*,40µM*,?,3,40µM*
COc1ccc(NC(=O)Cn2c(=O)n(Cc3ccco3)c(=O)c3cc(OC)c(OC)cc32)cc1,·,-3%,18%[59 µM],32%,·,4%
CC(C)c1ccc(S(=O)(=O)c2ccc(NN)cc2)cc1,-28%,-12%,10µM*,50%,-7,-10%
CCc1ccc(N=c2c([N+](=O)[O-])nn(-c3ccccc3)n2O)cc1,-1%,45µM*,?,?,·,32µM*
CCNC(=O)C1CCCN1S(=O)(=O)c1ccc(OC)cc1 (stereo not given),-7%,-6%,8.9µM*,7%,·,8%
O=S(=O)(Nc1nc2c(s1)CCCC2)c1ccc(F)cc1,?,-6%,10µM*,20%,·,-39%
CCOc1cc(-c2cc(-c3ccc(C)o3)nc(N)c2C#N)ccc1O,-4%,-12%,40µM*,23%,-55*,4%
Cc1ccc(-c2nc3ccccn3c2NCc2ccc3c(c2)OCO3)cc1,-4%,100µM*,?,?,1,?
CCOc1cc(/C=C2\NC(=S)N(C)C2=O)ccc1OCc1ccc(C(=O)O)cc1,?,?,?,25%,-5,71µM*
CCOc1ccc(OCCC(=O)OCC(=O)Nc2ccc(N3CCOCC3)cc2)cc1,-1%,-24%,?,20%,4,-30%
SMILES,PLK1 PBD block,JMJD2A Tudor,G9a inh,HP1b binding inh,PI5P4Ka inh,BAZ2B inh
CSc1nc(O)c(C(c2ccc(F)cc2)c2c(O)nc(SC)[nH]c2=O)c(=O)[nH]1,?,-3%,·,52%,-14,·
O=C(O)CCC(C(=O)O)n1c(O)c(C2=c3ccccc3=NC2=O)sc1=S (stereo not given),-11%,-14%,?,0%,-15,?
COc1ccc(NC(=O)c2cccc(C(=O)Nc3ccc(OC)cc3)n2)cc1,·,·,71µM*,·,·,-19%
CC1=C(C(=O)N(C(C)C)C(C)C)CC(CC(=O)NCCN2CCOCC2)C(=O)N1Cc1ccc(F)cc1 (stereo not given),4%,·,·,·,0,·
CCOC(=O)c1c[nH]c2cc(OCC(C)C)c(OCC(C)C)cc2c1=O,·,·,-21%[12.7 µM],·,·,·
CCOc1ccc(N=Nc2cc(C(C)C)ccc2O)cc1,-2%,18µM*,20µM*,14µM*,38,5.6µM*
COc1cnc(-c2ccccn2)nc1Oc1ccccc1Cl,3%,12%,8%[59 µM],34%,-3,50µM*
CCOC(=O)C1=CC[C@]2(C)c3c(c4ccccc4n3C)C(=O)C1N2C,-6%,0%,10%[0.501 µM],47%,-4,-2%
Cc1ccc([N+](=O)[O-])c(OCCn2cnc3ccccc32)c1,-6%,-21%,8%[59 µM],30%,3,-9%
COc1ccc(S(=O)(=O)Nc2nnc(CC(C)(C)C)s2)cc1,30µM*,5%,35µM*,4%,4,-30%
CSc1ccc(CCNC(=O)CCc2c(C)nc3cc(-c4ccccc4)nn3c2C)cc1,·,?,-6%[59 µM],12%,·,-2%
COc1cc2c(cc1OC)C(c1ccc(Cl)cc1)N(c1cccc(C#N)c1)C(=O)C2 (stereo not given),·,-29%,1%[59 µM],12%,·,-25%
CC1(C)CC(=O)C=C(C#CC2(O)CCCCC2)C1,-1%,·,·,·,-4,·
CC1CCCCN1S(=O)(=O)c1ccc(C(=O)N(CCCN(C)C)c2nc3cc4c(cc3s2)OCO4)cc1 (stereo not given),-7%,?,50µM*,-4%,4,?
O=C(NN1C(=O)/C(=C\c2ccc(O)c([N+](=O)[O-])c2)SC1=S)c1ccccc1Cl,-16%,56µM*,4µM*,-32%,-78*,40µM*
O=c1cc2c(n[nH]1)-c1ccccc1CC2,5%,6%,1%,23%,3,4%
CCOC(=O)c1cc(-c2ccc(OC)cc2)n(CCC(=O)NC2CCN(Cc3ccccc3)CC2)c1C,-12%,?,?,-33%,-6,40µM*
Cc1cc(C)c2nc(N3C(=O)C(O)=C(C(=O)c4ccco4)C3c3ccco3)sc2c1 (stereo not given),11µM*,50µM*,?,-21%,-53*,45µM*
Fc1ccc(CNc2nc3c(-c4ccc(F)cc4)nnn3c3ccccc23)cc1,·,-5%,-3%[59 µM],29%,·,5%
Nc1ncc(S(=O)(=O)Nc2ccc(F)cc2F)cn1,·,-5%,-3%[59 µM],26%[57 µM],·,3%
O=C(OCCN1CCCCC1)c1cccc(Cl)c1,-13%,-14%,12%,21%,0,2%
Cc1noc(C)c1-c1nc(N(C)C)c2ccccc2n1,·,·,3%[0.501 µM],·,·,·
O=c1oc2c3c(ccc2c2ccccc12)OCN(Cc1ccccc1Cl)C3,·,-35%,1.3µM*,39%,·,?
COc1cccc(NC2=NCC(=O)N2Cc2cccs2)c1,-5%,-21%,50µM*,32%,-3,-12%

# Compound activity (PubChem BioAssay)
